Measured values from the supplement of paper PMC10849652.
Targets with a hit are over-represented here; the source holds about 8,800 in all. About 0.5% of all pairs of compound and target were hits.

Legend:
Test in all cases: log2 fold change, soluble protein after heating vs DMSO (PISA); higher = thermal stabilisation; K562 lysate, 10 uM; active = over 0.2 and 3.5 SD of the protein, either way, in both replicates (recomputed)
alvocidib = compound: CN1CC[C@H](c2c(O)cc(O)c3c(=O)cc(-c4ccccc4Cl)oc23)[C@H](O)C1 [alvocidib]
How it was run: (§1)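 The values are log-two fold changes in thermal stability compared with solvent controls and come from duplicates. They were obtained by TMTpro 16plex LC-MS/MS, with channel sums equalised, on the supernatant after 21,000xg for 90 min. That supernatant came from crude K562 extract at 1 mg/mL protein treated with 10 μM compound for 30 min, heated for 3 min across 48°C-58°C, pooled and brought to 0.5% NP-40 at 4°C.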

Tubastatin A = compound: CN1CCc2c(c3ccccc3n2Cc2ccc(C(=O)NO)cc2)C1 [Tubastatin A]
How it was run: as §1

[1] = compound: CNC(=O)C1=CC=CC=C1NC2=NC(=NC=C2Cl)NC3=C(C=C(C=C3)N4CCOCC4)OC
How it was run: as §1

defactinib = compound: CNC(=O)c1ccc(Nc2ncc(C(F)(F)F)c(NCc3nccnc3N(C)S(C)(=O)=O)n2)cc1 [defactinib]
How it was run: as §1

[2] = compound: CNc1nc(-c2ccc3c(N)n[nH]c3c2)cc(N2C[C@@H](C(=O)NC3CCCCC3)CC[C@H]2C)n1
How it was run: as §1

encorafenib = compound: COC(=O)N[C@@H](C)CNc1nccc(-c2cn(C(C)C)nc2-c2cc(Cl)cc(NS(C)(=O)=O)c2F)n1 [encorafenib]
How it was run: as §1

[3] = compound: COC(=O)[C@H](CCSC)NC(=O)C1=C(C=C(C=C1)NC[C@H](CS)N)C2=CC=CC=C2
How it was run: as §1

alisertib = compound: COc1cc(Nc2ncc3c(n2)-c2ccc(Cl)cc2C(c2c(F)cccc2OC)=NC3)ccc1C(=O)O [alisertib]
How it was run: as §1

[4] = compound: COc1cc2nc(-c3cc(F)ccc3O)nc(N[C@@H]3CNC[C@H]3C(C)(C)O)c2cc1OC
How it was run: as §1

gefitinib = compound: COc1cc2ncnc(Nc3ccc(F)c(Cl)c3)c2cc1OCCCN1CCOCC1 [gefitinib]
How it was run: as §1

lapatinib = compound: CS(=O)(=O)CCNCc1ccc(-c2ccc3ncnc(Nc4ccc(OCc5cccc(F)c5)c(Cl)c4)c3c2)o1 [lapatinib]
How it was run: as §1

pictilisib = compound: CS(=O)(=O)N1CCN(Cc2cc3nc(-c4cccc5[nH]ncc45)nc(N4CCOCC4)c3s2)CC1 [pictilisib]
How it was run: as §1

crizotinib = compound: C[C@@H](Oc1cc(-c2cnn(C3CCNCC3)c2)cnc1N)c1c(Cl)ccc(F)c1Cl [crizotinib]
How it was run: as §1

[5] = compound: C[C@H](C1=CC=C(C=C1)C(=O)NC2=C3C=CNC3=NC=C2)N
How it was run: as §1

duvelisib = compound: C[C@H](Nc1ncnc2nc[nH]c12)c1cc2cccc(Cl)c2c(=O)n1-c1ccccc1 [duvelisib]
How it was run: as §1

gandotinib = compound: Cc1cc(Nc2cc(CN3CCOCC3)c3nc(C)c(Cc4ccc(Cl)cc4F)n3n2)n[nH]1 [gandotinib]
How it was run: as §1

tozasertib = compound: Cc1cc(Nc2cc(N3CCN(C)CC3)nc(Sc3ccc(NC(=O)C4CC4)cc3)n2)n[nH]1 [tozasertib]
How it was run: as §1

doramapimod = compound: Cc1ccc(-n2nc(C(C)(C)C)cc2NC(=O)Nc2ccc(OCCN3CCOCC3)c3ccccc23)cc1 [doramapimod]
How it was run: as §1

bafetinib = compound: Cc1ccc(NC(=O)c2ccc(CN3CC[C@H](N(C)C)C3)c(C(F)(F)F)c2)cc1Nc1nccc(-c2cncnc2)n1 [bafetinib]
How it was run: as §1

[6] = compound: Cc1cccc(CC(=O)N2CCc3c2ccc(-c2cn(C)c4ncnc(N)c24)c3F)n1
How it was run: as §1

Measured: log2 fold change

KCTD20 (UniProt Q7Z5Y7)
UniProt Q7Z5Y7, sequence (Q7Z5Y7 whole entry, looked up): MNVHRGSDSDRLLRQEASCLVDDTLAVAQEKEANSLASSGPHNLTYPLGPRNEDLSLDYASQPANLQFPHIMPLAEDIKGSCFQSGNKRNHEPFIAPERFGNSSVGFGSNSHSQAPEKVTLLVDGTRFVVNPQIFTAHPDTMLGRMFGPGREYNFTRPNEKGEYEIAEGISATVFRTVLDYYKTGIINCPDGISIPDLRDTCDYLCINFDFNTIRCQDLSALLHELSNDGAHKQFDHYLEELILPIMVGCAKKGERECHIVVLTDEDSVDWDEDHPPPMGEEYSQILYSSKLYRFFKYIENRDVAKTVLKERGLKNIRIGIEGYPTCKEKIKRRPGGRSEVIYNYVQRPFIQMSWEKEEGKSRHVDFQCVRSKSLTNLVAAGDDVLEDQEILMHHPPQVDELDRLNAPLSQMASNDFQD
inactive: alvocidib 0.05 | Tubastatin A -0.174 | [1] 0.01 | defactinib -0.041 | [2] -0.025 | encorafenib -0.165 | [3] -0.058 | alisertib -0.089 | [4] -0.095 | gefitinib 0.035 | lapatinib -0.064 | pictilisib 0.039 | crizotinib -0.077 | [5] 0.006 | duvelisib -0.082 | gandotinib 0.006 | tozasertib -0.119 | doramapimod -0.01 | bafetinib 0.007 | [6] -0.005

HNRNPH2 (UniProt P55795)
UniProt P55795, sequence (P55795 whole entry, looked up): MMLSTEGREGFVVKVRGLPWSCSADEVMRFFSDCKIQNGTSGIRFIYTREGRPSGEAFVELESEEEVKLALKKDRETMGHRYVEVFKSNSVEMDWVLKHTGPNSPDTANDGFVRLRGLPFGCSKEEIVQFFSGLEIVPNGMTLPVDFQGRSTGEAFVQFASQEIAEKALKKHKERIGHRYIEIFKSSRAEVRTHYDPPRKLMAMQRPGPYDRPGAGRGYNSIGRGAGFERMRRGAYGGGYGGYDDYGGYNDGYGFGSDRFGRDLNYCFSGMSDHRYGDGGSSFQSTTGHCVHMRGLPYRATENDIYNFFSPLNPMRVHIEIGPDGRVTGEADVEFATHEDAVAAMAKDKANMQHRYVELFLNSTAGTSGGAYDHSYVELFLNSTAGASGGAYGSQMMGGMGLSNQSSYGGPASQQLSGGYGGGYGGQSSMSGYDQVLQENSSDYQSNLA
inactive: alvocidib -0.003 | Tubastatin A -0.209 | [1] 0.02 | defactinib 0.019 | [2] -0.043 | encorafenib 0.037 | [3] -0.032 | alisertib -0.004 | [4] -0.007 | gefitinib -0.047 | lapatinib 0.025 | pictilisib -0.004 | crizotinib -0.097 | [5] -0.048 | duvelisib -0.024 | gandotinib 0.068 | tozasertib -0.032 | doramapimod 0.062 | bafetinib 0.018 | [6] 0.008

KDM1A (UniProt O60341)
inactive: alvocidib -0.034 | Tubastatin A -0.067 | [1] -0.023 | defactinib -0.003 | [2] 0.013 | encorafenib 0.003 | [3] 0.095 | alisertib 0.012 | [4] 0.001 | gefitinib 0.006 | lapatinib -0.01 | pictilisib -0.029 | crizotinib -0.036 | [5] -0.055 | duvelisib -0.025 | gandotinib -0.056 | tozasertib -0.031 | doramapimod 0.015 | bafetinib -0.016 | [6] 0.025

GSTM4 (UniProt Q03013)
UniProt Q03013, sequence (Q03013 whole entry, looked up): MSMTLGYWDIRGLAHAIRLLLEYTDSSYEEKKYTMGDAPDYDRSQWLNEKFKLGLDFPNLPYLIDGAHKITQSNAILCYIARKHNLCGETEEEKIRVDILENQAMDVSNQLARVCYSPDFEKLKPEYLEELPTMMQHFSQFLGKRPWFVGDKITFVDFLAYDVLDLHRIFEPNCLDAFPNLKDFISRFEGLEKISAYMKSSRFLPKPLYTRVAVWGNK
inactive: alvocidib 0.006 | Tubastatin A -0.012 | [1] 0.029 | defactinib 0.006 | [2] 0.077 | encorafenib -0.117 | [3] 0.095 | alisertib 0.03 | [4] 0.002 | gefitinib 0.075 | lapatinib -0.091 | pictilisib 0.073 | crizotinib -0.006 | [5] -0.118 | duvelisib -0.034 | gandotinib 0.011 | tozasertib -0.12 | doramapimod 0.076 | bafetinib 0.029 | [6] 0.051

GTF2H4 (UniProt Q92759)
inactive: alvocidib 0.005 | Tubastatin A -0.069 | [1] 0.018 | defactinib 0.085 | [2] -0.01 | encorafenib 0.025 | [3] -0.015 | alisertib 0.016 | [4] 0.02 | gefitinib -0.022 | lapatinib -0.026 | pictilisib 0.027 | crizotinib -0.025 | [5] 0.061 | duvelisib -0.01 | gandotinib -0.14 | tozasertib 0.031 | doramapimod 0 | bafetinib -0.039 | [6] 0.038

GMPS (UniProt P49915)
UniProt P49915, sequence (P49915 whole entry, looked up): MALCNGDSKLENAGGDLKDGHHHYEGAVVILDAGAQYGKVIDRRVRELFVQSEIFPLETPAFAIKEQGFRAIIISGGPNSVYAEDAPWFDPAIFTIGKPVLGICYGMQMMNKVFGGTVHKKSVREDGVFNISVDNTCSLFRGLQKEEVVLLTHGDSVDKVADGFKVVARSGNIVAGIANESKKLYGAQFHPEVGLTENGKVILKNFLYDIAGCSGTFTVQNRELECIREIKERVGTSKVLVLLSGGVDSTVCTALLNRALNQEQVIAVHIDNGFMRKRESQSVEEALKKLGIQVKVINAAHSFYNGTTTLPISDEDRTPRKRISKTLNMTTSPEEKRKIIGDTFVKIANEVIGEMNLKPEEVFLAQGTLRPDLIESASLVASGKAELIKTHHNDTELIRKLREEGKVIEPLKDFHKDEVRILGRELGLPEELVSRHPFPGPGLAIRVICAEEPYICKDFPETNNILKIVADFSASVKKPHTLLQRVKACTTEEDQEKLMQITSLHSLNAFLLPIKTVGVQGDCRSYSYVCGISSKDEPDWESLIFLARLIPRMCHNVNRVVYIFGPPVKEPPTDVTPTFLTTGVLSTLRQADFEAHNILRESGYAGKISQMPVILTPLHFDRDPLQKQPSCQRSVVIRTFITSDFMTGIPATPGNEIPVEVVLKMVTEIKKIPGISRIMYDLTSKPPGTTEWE
inactive: alvocidib 0.04 | Tubastatin A -0.065 | [1] -0.009 | defactinib 0.014 | [2] -0.025 | encorafenib -0.022 | [3] 0.025 | alisertib 0.005 | [4] -0.003 | gefitinib -0.026 | lapatinib -0.008 | pictilisib -0.014 | crizotinib 0.007 | [5] 0.115 | duvelisib 0.006 | gandotinib -0.071 | tozasertib -0.001 | doramapimod -0.036 | bafetinib -0.012 | [6] -0.032

HNRNPUL1 (UniProt Q9BUJ2)
UniProt Q9BUJ2, sequence (Q9BUJ2 whole entry, looked up): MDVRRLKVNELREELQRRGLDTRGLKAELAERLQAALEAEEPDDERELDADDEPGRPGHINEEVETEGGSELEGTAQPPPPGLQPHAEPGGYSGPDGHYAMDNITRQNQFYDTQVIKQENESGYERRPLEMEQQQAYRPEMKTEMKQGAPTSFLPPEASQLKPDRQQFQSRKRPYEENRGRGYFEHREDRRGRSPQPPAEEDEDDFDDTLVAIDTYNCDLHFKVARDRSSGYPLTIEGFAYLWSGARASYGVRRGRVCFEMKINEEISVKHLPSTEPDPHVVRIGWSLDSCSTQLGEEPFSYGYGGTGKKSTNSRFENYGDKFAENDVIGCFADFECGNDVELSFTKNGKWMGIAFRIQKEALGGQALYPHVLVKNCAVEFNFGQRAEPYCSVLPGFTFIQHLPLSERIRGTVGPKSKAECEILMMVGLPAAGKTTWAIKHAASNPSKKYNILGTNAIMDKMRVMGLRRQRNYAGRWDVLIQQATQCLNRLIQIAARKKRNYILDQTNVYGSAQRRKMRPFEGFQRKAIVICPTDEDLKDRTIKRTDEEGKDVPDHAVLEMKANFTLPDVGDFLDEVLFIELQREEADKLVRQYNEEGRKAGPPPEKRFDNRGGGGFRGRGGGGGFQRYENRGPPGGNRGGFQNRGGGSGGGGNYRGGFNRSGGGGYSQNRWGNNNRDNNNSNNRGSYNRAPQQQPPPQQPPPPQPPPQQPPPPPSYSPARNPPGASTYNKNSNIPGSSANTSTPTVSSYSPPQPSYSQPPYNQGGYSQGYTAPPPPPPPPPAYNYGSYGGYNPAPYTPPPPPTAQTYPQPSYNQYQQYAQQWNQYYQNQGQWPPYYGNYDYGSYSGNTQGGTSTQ
inactive: alvocidib 0.006 | Tubastatin A 0.01 | [1] -0.011 | defactinib 0.002 | [2] -0.027 | encorafenib 0.003 | [3] -0.003 | alisertib -0.012 | [4] 0.007 | gefitinib -0.015 | lapatinib -0.008 | pictilisib -0.05 | crizotinib 0.043 | [5] 0.005 | duvelisib 0.01 | gandotinib -0.013 | tozasertib 0.012 | doramapimod -0.107 | bafetinib 0.051 | [6] -0.023

IRAK4 (UniProt Q9NWZ3)
inactive: alvocidib 0.01 | Tubastatin A -0.083 | defactinib 0.145 | [2] -0.018 | encorafenib -0.032 | [3] 0.032 | alisertib 0.006 | [4] 0.111 | gefitinib 0.045 | lapatinib -0.021 | pictilisib -0.018 | crizotinib 0.175 | [5] 0.012 | duvelisib 0.026 | gandotinib -0.082 | tozasertib 0 | doramapimod 0.011 | bafetinib -0.013 | [6] 0.012
active: [1] 0.261

GTF3C5 isoform 3 (UniProt Q9Y5Q8)
UniProt Q9Y5Q8, sequence (Q9Y5Q8 whole entry, looked up): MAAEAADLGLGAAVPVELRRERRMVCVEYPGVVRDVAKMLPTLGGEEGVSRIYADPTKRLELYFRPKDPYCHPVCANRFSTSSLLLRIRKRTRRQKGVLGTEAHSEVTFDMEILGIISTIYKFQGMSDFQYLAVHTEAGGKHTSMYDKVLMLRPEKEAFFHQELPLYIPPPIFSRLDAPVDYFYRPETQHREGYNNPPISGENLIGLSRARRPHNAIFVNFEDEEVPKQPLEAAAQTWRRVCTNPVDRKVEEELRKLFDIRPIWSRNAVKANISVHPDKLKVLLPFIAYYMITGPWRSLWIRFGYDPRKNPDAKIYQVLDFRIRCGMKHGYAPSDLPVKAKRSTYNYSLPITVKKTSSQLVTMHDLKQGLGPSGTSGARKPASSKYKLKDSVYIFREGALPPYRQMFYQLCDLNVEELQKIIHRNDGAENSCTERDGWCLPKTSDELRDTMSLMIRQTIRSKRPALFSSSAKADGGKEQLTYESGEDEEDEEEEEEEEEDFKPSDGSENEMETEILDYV
inactive: alvocidib -0.005 | Tubastatin A -0.166 | [1] 0.029 | defactinib 0.014 | [2] -0.012 | encorafenib 0.01 | [3] 0.153 | alisertib 0.004 | [4] 0.001 | gefitinib -0.004 | lapatinib -0.009 | pictilisib -0.01 | crizotinib -0.047 | [5] -0.014 | duvelisib -0.02 | gandotinib -0.002 | tozasertib -0.012 | doramapimod 0.063 | bafetinib -0.047 | [6] 0.02

ISOC2 (UniProt Q96AB3)
UniProt Q96AB3, sequence (Q96AB3 whole entry, looked up): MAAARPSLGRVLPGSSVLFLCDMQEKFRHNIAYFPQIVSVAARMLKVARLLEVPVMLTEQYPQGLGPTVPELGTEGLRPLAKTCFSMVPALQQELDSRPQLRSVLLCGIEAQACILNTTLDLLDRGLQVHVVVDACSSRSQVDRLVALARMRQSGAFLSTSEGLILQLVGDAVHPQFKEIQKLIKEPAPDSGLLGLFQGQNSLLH
inactive: alvocidib 0.004 | Tubastatin A -0.017 | [1] 0.076 | defactinib 0.121 | [2] -0.024 | encorafenib 0.014 | [3] 0.122 | alisertib 0.022 | [4] 0.043 | gefitinib -0.045 | lapatinib -0.036 | pictilisib 0.038 | crizotinib 0.023 | [5] 0.05 | duvelisib -0.038 | gandotinib -0.076 | tozasertib -0.065 | doramapimod -0.014 | bafetinib -0.058 | [6] 0.095

IMPACT (UniProt Q9P2X3)
inactive: alvocidib 0.002 | Tubastatin A -0.04 | [1] -0.006 | defactinib 0.013 | [2] -0.05 | encorafenib 0.063 | [3] -0.083 | alisertib -0.024 | [4] -0.044 | gefitinib 0.167 | lapatinib 0.012 | pictilisib 0.044 | crizotinib 0.083 | [5] 0.077 | duvelisib -0.015 | gandotinib 0.065 | tozasertib 0.026 | doramapimod -0.044 | bafetinib -0.098 | [6] -0.096

KHDRBS1 (UniProt Q07666)
inactive: alvocidib 0.039 | Tubastatin A -0.045 | [1] 0.017 | defactinib -0.006 | [2] 0.007 | encorafenib 0.019 | [3] -0.139 | alisertib -0.025 | [4] 0.011 | gefitinib -0.01 | lapatinib -0.035 | pictilisib 0.024 | crizotinib 0.025 | [5] 0.046 | duvelisib 0.005 | gandotinib -0.08 | tozasertib 0.008 | doramapimod -0.017 | bafetinib 0.039 | [6] -0.031

GTF2I (UniProt P78347)
UniProt P78347, sequence (P78347 whole entry, looked up): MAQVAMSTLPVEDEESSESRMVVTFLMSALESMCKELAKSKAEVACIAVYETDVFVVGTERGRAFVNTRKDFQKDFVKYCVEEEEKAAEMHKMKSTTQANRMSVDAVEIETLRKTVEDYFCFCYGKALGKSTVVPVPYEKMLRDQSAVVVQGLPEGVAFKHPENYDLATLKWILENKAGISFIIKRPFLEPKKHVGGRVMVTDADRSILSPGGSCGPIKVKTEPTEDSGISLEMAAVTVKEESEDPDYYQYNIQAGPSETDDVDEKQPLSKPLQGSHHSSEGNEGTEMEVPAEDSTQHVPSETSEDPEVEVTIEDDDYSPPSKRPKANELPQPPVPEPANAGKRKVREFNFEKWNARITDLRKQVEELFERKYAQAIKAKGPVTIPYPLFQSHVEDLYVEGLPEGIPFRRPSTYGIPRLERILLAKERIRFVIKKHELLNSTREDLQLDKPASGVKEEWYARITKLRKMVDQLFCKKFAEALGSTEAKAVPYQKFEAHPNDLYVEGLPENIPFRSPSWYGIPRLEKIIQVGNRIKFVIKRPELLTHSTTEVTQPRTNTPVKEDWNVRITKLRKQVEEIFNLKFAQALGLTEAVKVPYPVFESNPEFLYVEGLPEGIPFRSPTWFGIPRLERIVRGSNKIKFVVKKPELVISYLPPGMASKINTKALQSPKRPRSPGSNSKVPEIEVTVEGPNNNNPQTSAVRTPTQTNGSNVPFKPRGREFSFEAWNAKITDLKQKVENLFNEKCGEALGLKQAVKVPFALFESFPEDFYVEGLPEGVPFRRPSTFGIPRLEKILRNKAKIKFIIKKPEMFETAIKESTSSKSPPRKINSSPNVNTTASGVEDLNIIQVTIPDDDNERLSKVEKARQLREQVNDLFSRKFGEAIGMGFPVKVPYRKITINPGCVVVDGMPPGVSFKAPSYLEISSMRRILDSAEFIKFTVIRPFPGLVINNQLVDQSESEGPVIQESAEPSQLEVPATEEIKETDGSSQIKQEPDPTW
inactive: alvocidib 0.05 | Tubastatin A -0.096 | [1] 0.012 | defactinib 0.018 | [2] -0.035 | encorafenib 0.015 | [3] 0.14 | alisertib 0.011 | [4] 0.004 | gefitinib -0.01 | lapatinib -0.005 | pictilisib -0.011 | crizotinib -0.039 | [5] -0.01 | duvelisib 0.016 | gandotinib -0.086 | tozasertib -0.004 | doramapimod 0.018 | bafetinib -0.066 | [6] 0.027

GUSB (UniProt P08236)
UniProt P08236, sequence (P08236 whole entry, looked up): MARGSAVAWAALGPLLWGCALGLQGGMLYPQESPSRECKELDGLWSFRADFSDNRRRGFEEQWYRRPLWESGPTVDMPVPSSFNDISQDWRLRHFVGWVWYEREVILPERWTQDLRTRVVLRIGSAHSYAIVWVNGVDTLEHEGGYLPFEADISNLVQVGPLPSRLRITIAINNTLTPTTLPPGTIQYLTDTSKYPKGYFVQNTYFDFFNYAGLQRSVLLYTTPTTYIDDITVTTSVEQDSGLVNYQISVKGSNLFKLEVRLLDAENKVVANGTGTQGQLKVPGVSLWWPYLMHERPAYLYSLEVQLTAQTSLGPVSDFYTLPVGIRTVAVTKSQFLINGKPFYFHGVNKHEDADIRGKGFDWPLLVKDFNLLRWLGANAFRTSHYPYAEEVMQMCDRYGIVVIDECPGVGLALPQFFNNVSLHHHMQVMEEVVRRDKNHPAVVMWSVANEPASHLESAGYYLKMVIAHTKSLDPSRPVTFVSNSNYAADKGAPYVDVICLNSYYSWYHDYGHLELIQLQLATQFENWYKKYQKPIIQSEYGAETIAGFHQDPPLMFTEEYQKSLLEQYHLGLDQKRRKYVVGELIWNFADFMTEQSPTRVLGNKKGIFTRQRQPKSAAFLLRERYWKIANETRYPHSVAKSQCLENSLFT
inactive: alvocidib -0.278 | Tubastatin A 0.022 | [1] 0.017 | defactinib 0.015 | [2] -0.027 | encorafenib 0.089 | [3] -0.019 | alisertib 0.089 | [4] 0.071 | gefitinib -0.049 | lapatinib -0.097 | pictilisib -0.012 | crizotinib -0.044 | duvelisib 0.017 | gandotinib 0.228 | tozasertib 0.02 | doramapimod 0.037 | bafetinib -0.057 | [6] 0.27
active: [5] -0.547

IMPDH1 isoform 6 (UniProt P20839)
inactive: alvocidib -0.009 | [1] 0.002 | defactinib -0.002 | [2] 0.018 | encorafenib -0.001 | alisertib 0.004 | [4] -0.002 | gefitinib 0.005 | lapatinib -0.001 | pictilisib 0.01 | crizotinib -0.021 | [5] -0.061 | duvelisib -0.013 | gandotinib 0.046 | tozasertib 0.014 | doramapimod 0.033 | bafetinib -0.037 | [6] 0.064
active: Tubastatin A -0.226 | [3] -0.478
